Laboratory results from PubChem BioAssay (Tox21).
Results filed as inconclusive are left out. Activity calls are given as the source filed them. Unless noted, calls come from the whole dose curve; as a rule, active = well fitted curve in the direction sought with a large enough effect in the repeat runs; inconclusive = weak or mixed curves; inactive = no such curve, though single readings can be large; an effect the other way counts as inactive or inconclusive.

Key:
[1] = qHTS assay for small molecule agonists of the p53 signaling pathway (AID 651631; calls by dose curve; note: nearly all actives have a fitted effect of over 15% in size)
Method in brief: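 We treat p53RE-bla HCT-116 cells with compounds for 16 h at 37 °C, add LiveBLAzer B/G FRET substrate for 2 h at room temperature, and measure fluorescence intensity.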

[2] = qHTS assay for small molecules that induce genotoxicity in human embryonic kidney cells expressing luciferase-tagged ATAD5 (AID 651632); note: nearly all actives have a fitted effect of over 15% in size
Method in brief: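 Cells were seeded at 2,000 per well, dosed with compound, and incubated 16 hr at 37C in 5% CO2. Luciferase activity was then quantified after a 30 min room-temperature incubation with Amplite.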

[3] = qHTS assay for small molecule agonists of the p53 signaling pathway - cell viability (AID 651633; calls by dose curve;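 note: p53RE-bla HCT reporter cells with a stable beta-lactamase p53 reporter; series mostly up to about 83 µM; nearly all actives have a fitted effect of over 30% in size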)
Method in brief: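 p53RE-bla cells, seeded at 4,000 per well and rested 5 h at 37 C/5% CO2, received compounds in DMSO for 16 h at 37 C. CellTiter-Glo was then added, and luminescence was read after 30 min at room temperature to gauge cytotoxicity.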

[4] = qHTS assay for small molecules that induce genotoxicity in human embryonic kidney cells expressing luciferase-tagged ATAD5 - cell viability (AID 651634; calls by dose curve; note: nearly all actives have a fitted effect of over 25% in size)
Method in brief: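 Cells (HEK293T, luciferase-tagged ATAD5) are seeded at 2,000 per well, dosed with compound or DMSO vehicle, and incubated 15.5 hr at 37C and 5% CO2. CellTiter-Fluor is added for 30 min before fluorescence is measured.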

[5] = qHTS assay for small molecule disruptors of the mitochondrial membrane potential - cell viability (AID 720634; calls by dose curve;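 note: human HepG2 liver cancer cells; series mostly up to about 83 µM; nearly all actives have a fitted effect of over 20% in size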)
Method in brief: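 Cytotoxicity was measured by ATP quantitation in HepG2 wells that had first been treated with compound for 1 hr and stained with m-MPI dye; CellTiter-Glo incubation was 30 min at room temperature.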

[6] = qHTS assay to test for compound auto fluorescence at 590 nm (red) in HepG2 cells (AID 720674)
Method in brief: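 Compound auto-fluorescence is scored relative to Rose Bengal sodium, measured at 540/590 nm in live HepG2 cultures after 1 hr compound contact (37 C, 5% CO2).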

[7] = qHTS assay to test for compound auto fluorescence at 535 nm (green) in HepG2 cells (AID 720675)
[8] = qHTS assay to test for compound auto fluorescence at 460 nm (blue) in HEK293 cells (AID 720678)
Method in brief: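 Blue-channel (Ex/Em 405/460 nm) intensity measured in HEK293 cultures after overnight compound exposure at 37C; signal expressed relative to triamterene. Cells plated 2,000 per well in 10% dialyzed FBS medium and allowed 4-5 hr to attach.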

[9] = qHTS assay to test for compound auto fluorescence at 590 nm (red) in HEK293 cells (AID 720679)
Method in brief: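 Red-channel autofluorescence (Ex/Em 540/590 nm; Rose Bengal sodium reference) was measured after overnight 37C, 5% CO2 exposure of attached HEK293 cells, 2,000 per well in medium with 10% dialyzed FBS.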

[10] = qHTS assay to test for compound auto fluorescence at 535 nm (green) in HEK293 cells (AID 720680)
[11] = qHTS assay to test for compound auto fluorescence at 460 nm (blue) in HEK293 cell free culture (AID 720681)
Method in brief: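 Test compounds were pinned into cell-free culture medium (DMEM with 10% FBS) and fluorescence was read directly at Ex/Em 405/460 nm. Signals were expressed as fluorescence equivalents of triamterene, with DMSO vehicle as control.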

[12] = qHTS assay to test for compound auto fluorescence at 535 nm (green) in HEK293 cell free culture (AID 720682)
Method in brief: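 Green-channel intensity (Ex/Em 485/535 nm) was recorded from compound-treated wells containing only DMEM with 10% FBS. Fluorescein provided the equivalency standard.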

[13] = qHTS assay to test for compound auto fluorescence at 590 nm (red) in HEK293 cell free culture (AID 720683)
Method in brief: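 Tox21 10K library compounds were pinned into cell-free DMEM with 10% FBS and fluorescence was read at excitation 540 nm. Activity is expressed as Rose Bengal sodium equivalency.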

[14] = qHTS assay to test for compound auto fluorescence at 590 nm (red) in HepG2 cell free culture (AID 720684)
Method in brief: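 Ex 540 / Em 590 nm read of compound in cell-free MEM (10% FBS). Rose Bengal sodium reference.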

[15] = qHTS assay to test for compound auto fluorescence at 460 nm (blue) in HepG2 cell free culture (AID 720685)
Method in brief: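 Cell-free plates of MEM plus 10% FBS received 23 nL compound or DMSO vehicle; blue-channel (405/460 nm) intensity scored against triamterene as reference fluorophore.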

[16] = qHTS assay to test for compound auto fluorescence at 535 nm (green) in HepG2 cell free culture (AID 720686)
[17] = qHTS assay to test for compound auto fluorescence at 460 nm (blue) in HepG2 cells (AID 720687)
Method in brief: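 Cells (2,000/well in MEM with 10% FBS) attached overnight at 37 C, then were exposed to compound or DMSO for 1 hr at 37 C, 5% CO2. Fluorescence read at Ex/Em 405/460 nm, expressed as triamterene-equivalent signal.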

[18] = target: Glucocorticoid receptor (Homo sapiens) (UniProt P04150); assay: qHTS assay to identify small molecule agonists of the glucocorticoid receptor (GR) signaling pathway (AID 720691; active = well fitted activation curve with a large enough effect in the signal ratio in the repeat runs, not every such curve was filed as active; the % refers to the signal ratio)
Method in brief: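 Steps: seed GR-bla HeLa cells, incubate 4 h at 37 C/5% CO2; pin-transfer DMSO-dissolved compounds; incubate 18 h at 37 C; add LiveBLAzer B/G FRET substrate; after 2 h at room temperature, measure fluorescence.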

[19] = target: Glucocorticoid receptor (Homo sapiens) (UniProt P04150); assay: qHTS assay to identify small molecule antagonists of the glucocorticoid receptor (GR) signaling pathway (AID 720692; active = well fitted inhibition curve with a large enough effect in the signal ratio in the repeat runs, not every such curve was filed as active; the % refers to the signal ratio)
Method in brief: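 Antagonism was scored as loss of dexamethasone-driven (5 nM final) reporter signal in HeLa cells bearing a glucocorticoid response element–beta-lactamase construct, after 18 h compound exposure at 37 C and 2 h FRET substrate loading.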
% is set by controls: 0 for no effect and ±100 for the full control effect.

Sequence of Glucocorticoid receptor (Homo sapiens) (P04150 whole entry, looked up): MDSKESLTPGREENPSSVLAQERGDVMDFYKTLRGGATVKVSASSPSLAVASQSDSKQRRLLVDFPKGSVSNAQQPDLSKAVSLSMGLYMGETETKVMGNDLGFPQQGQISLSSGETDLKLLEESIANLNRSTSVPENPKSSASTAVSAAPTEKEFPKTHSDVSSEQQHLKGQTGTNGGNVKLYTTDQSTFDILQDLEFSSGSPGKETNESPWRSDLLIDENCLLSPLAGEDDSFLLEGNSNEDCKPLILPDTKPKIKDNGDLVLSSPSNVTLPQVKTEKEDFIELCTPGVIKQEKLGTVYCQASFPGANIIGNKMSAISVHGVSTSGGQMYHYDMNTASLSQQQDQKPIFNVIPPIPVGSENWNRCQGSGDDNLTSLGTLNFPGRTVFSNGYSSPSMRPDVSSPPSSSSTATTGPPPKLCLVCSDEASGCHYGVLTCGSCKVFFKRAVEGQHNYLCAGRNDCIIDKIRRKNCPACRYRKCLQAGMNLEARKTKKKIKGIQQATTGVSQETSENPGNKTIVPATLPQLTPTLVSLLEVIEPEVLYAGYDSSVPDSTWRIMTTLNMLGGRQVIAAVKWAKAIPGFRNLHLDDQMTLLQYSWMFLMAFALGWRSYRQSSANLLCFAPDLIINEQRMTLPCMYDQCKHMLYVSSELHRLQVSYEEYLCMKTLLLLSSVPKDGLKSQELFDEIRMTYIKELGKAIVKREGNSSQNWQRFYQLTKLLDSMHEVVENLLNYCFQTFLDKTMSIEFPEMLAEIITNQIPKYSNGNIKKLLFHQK

NS(=O)(=O)c1cc(C2(O)NC(=O)c3ccccc32)ccc1Cl (stereo not drawn)
inactive: Potency [1] | Potency [2] | Potency [3] | Potency [4] | Potency [5] | fluorescence, relative to Rose Bengal [6] -0.645% [at 18.6 µM] | fluorescence, % of fluorescein control [7] 7.3e-05% [at 18.6 µM] | fluorescence, % of triamterene [8] -0.0194% [at 18.6 µM] | fluorescence, % of fluorescent control [9] 0.0283% [at 18.6 µM] | fluorescence, % of fluorescein [10] 0.0145% [at 18.6 µM] | fluorescence, % of fluorescent control [11] -0.0547% [at 18.6 µM] | activity change [12] 0.0635% [at 18.6 µM] | fluorescence, % of fluorescent control [13] 0.411% [at 18.6 µM] | fluorescence, % of Rose Bengal [14] 0.348% [at 18.6 µM] | fluorescence, % of fluorescent control [15] 0.0381% [at 18.6 µM] | fluorescence, % of fluorescein control [16] 0.0502% [at 18.6 µM] | fluorescence, % of fluorescent control [17] -0.125% [at 18.6 µM] | Potency [18] | Potency [19]

COCCOC(=O)CC#N
inactive: Potency [1] | Potency [2] | Potency [3] | Potency [4] | Potency [5] | outcome [7] | Potency [8] | outcome [9] | outcome [10] | Potency [11] | outcome [12] | outcome [13] | outcome [14] | Potency [15] | outcome [16] | Potency [17] | Potency [18]

CC(C)COC(=O)c1ccccc1O
inactive: Potency [1] | Potency [2] | Potency [3] | Potency [4] | Potency [5] | outcome [6] | outcome [7] | Potency [8] | outcome [9] | Potency [11] | outcome [12] | outcome [13] | outcome [14] | Potency [15] | outcome [16] | Potency [18] | Potency [19]

CCC(C)OC(=O)N1CCCCC1CCO (stereo not drawn)
inactive: Potency [1] | Potency [2] | Potency [3] | Potency [4] | Potency [5] | outcome [6] | outcome [7] | Potency [8] | outcome [9] | Potency [11] | outcome [12] | outcome [13] | outcome [14] | Potency [15] | outcome [16] | Potency [17]

C=CC(=O)OCCCCCC
inactive: Potency [1] | Potency [2] | Potency [3] | Potency [4] | Potency [5] | outcome [7] | Potency [8] | outcome [9] | outcome [10] | Potency [11] | outcome [12] | outcome [13] | outcome [14] | Potency [15] | outcome [16] | Potency [17]

N#CC1(O)CCCCC1
inactive: Potency [1] | Potency [2] | Potency [3] | Potency [4] | Potency [5] | outcome [6] | outcome [7] | Potency [8] | outcome [9] | outcome [10] | Potency [11] | outcome [12] | outcome [13] | outcome [14] | Potency [15] | outcome [16] | Potency [17] | Potency [18]

c1ccc(CCCc2ccccn2)cc1
inactive: Potency [2] | Potency [3] | Potency [4] | Potency [5] | outcome [6] | outcome [7] | Potency [8] | outcome [9] | Potency [11] | outcome [12] | outcome [13] | outcome [14] | Potency [15] | outcome [16] | Potency [17]

C1=C\CC/C=C\CC/C=C\CC/1
inactive: Potency [2] | Potency [3] | outcome [6] | outcome [7] | Potency [8] | outcome [9] | outcome [10] | Potency [11] | outcome [12] | outcome [13] | outcome [14] | Potency [15] | outcome [16] | Potency [17] | Potency [18]
